Measured values taken from PubChem BioAssay AID1159580 (chemical genetic matrix, 2015).
About 2,000 (36%) of roughly 5,500 compounds were called active. Not shown: some 18% with an inconclusive outcome. Some of the results follow. Unmarked numbers belong to inactive results. Rule as the data show it: active = normalized growth mostly below about 0.91 (no sharp cut-off); inconclusive = no clear call, values can overlap the other calls; inactive = mostly above about 0.92.

Assay: chemical genetic growth profiling, strain panel (AID 1159580);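 also: tested at 20 µM; growth read once vehicle control cultures reached saturation at 30 °C; 1 = growth at the plate median or of vehicle wells; lower values mean less growth of the strain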
Settings: growth OD

CCCC(C)C1(CC)C(=O)N=C(S)NC1=O (configuration not stated)
normalized growth (S. cerevisiae deletion strains, locus YJR075W, strain HOC1, hits give low values): 1 | normalized growth (S. cerevisiae deletion strains, locus YKL009W, strain mrt4, hits give low values): 0.908 | normalized growth (S. cerevisiae deletion strains, locus YKL068W, hits give low values): 0.947 | normalized growth (S. cerevisiae deletion strains, locus YKL085W, strain MDH1 (second series), hits give low values): 0.309 (active) | normalized growth (S. cerevisiae deletion strains, locus YKL085W, strain MDH1, hits give low values): 0.309 (active) | normalized growth (S. cerevisiae deletion strains, locus YKL160W, strain elf1, hits give low values): 0.982 | normalized growth (S. cerevisiae deletion strains, locus YKL190W, strain CNB1, hits give low values): 1.02 | normalized growth (S. cerevisiae deletion strains, locus YKR001C, strain vps1, hits give low values): 0.0973 (active) | normalized growth (S. cerevisiae deletion strains, locus YKR026C, strain gcn3, hits give low values): 0.984 | normalized growth (S. cerevisiae deletion strains, locus YKR091W, strain srl3, hits give low values): 1.01 | normalized growth (S. cerevisiae deletion strains, locus YLL001W, strain dnm1, hits give low values): 0.986 | normalized growth (S. cerevisiae deletion strains, locus YLL026W, hits give low values): 1 | normalized growth (S. cerevisiae deletion strains, locus YLL041C, strain sdh2, hits give low values): 0.994 | normalized growth (S. cerevisiae deletion strains, locus YLR027C, strain aat2, hits give low values): 0.998 | normalized growth (S. cerevisiae deletion strains, locus YLR039C, strain RIC1, hits give low values): 1.06 | normalized growth (S. cerevisiae deletion strains, locus YLR058C, strain SHM2, hits give low values): 1 | normalized growth (S. cerevisiae deletion strains, locus YLR102C, strain apc9, hits give low values): 0.0762 (active) | normalized growth (S. cerevisiae deletion strains, locus YLR113W, strain HOG1, hits give low values): 0.98 | normalized growth (S. cerevisiae deletion strains, locus YLR221C, strain rsa3, hits give low values): 0.987 | normalized growth (S. cerevisiae deletion strains, locus YLR258W, strain gsy2, hits give low values): 1 | normalized growth (S. cerevisiae deletion strains, locus YLR262C, strain YPT6 (second series), hits give low values): 0.918 | normalized growth (S. cerevisiae deletion strains, locus YLR262C, strain YPT6, hits give low values): 1.01 | normalized growth (S. cerevisiae deletion strains, locus YLR268W, strain sec22, hits give low values): 0.0785 (active) | normalized growth (S. cerevisiae deletion strains, locus YLR320W, strain mms22, hits give low values): 0.987 | normalized growth (S. cerevisiae deletion strains, locus YLR330W, strain CHS5, hits give low values): 1.01 | normalized growth (S. cerevisiae deletion strains, locus YLR342W, strain FKS1 (second series), hits give low values): 1.04 | normalized growth (S. cerevisiae deletion strains, locus YLR342W, strain FKS1, hits give low values): 0.998 | normalized growth (S. cerevisiae deletion strains, locus YLR357W, strain rsc2, hits give low values): 0.961 | normalized growth (S. cerevisiae deletion strains, locus YLR370C, strain arc18, hits give low values): 0.984 | normalized growth (S. cerevisiae deletion strains, locus YLR371W, strain rom2, hits give low values): 0.077 (active) | normalized growth (S. cerevisiae deletion strains, locus YLR384C, strain iki3, hits give low values): 1 | normalized growth (S. cerevisiae deletion strains, locus YLR418C, strain cdc73, hits give low values): 0.0993 (active) | normalized growth (S. cerevisiae deletion strains, locus YML016C, strain PPZ1, hits give low values): 1 | normalized growth (S. cerevisiae deletion strains, locus YML032C, strain rad52, hits give low values): 0.789 (active) | normalized growth (S. cerevisiae deletion strains, locus YML120C, strain ndi1, hits give low values): 0.988 | normalized growth (S. cerevisiae deletion strains, locus YML124C, strain tub3, hits give low values): 0.113 (active) | normalized growth (S. cerevisiae deletion strains, locus YMR058W, strain fet3, hits give low values): 1 | normalized growth (S. cerevisiae deletion strains, locus YMR078C, strain ctf18, hits give low values): 0.124 (active) | normalized growth (S. cerevisiae deletion strains, locus YMR125W, strain sto1, hits give low values): 0.974 | normalized growth (S. cerevisiae deletion strains, locus YMR129W, hits give low values): 0.971 | normalized growth (S. cerevisiae deletion strains, locus YMR205C, strain PFK2, hits give low values): 0.97 | normalized growth (S. cerevisiae deletion strains, locus YMR223W, strain ubp8, hits give low values): 0.0719 (active) | normalized growth (S. cerevisiae deletion strains, locus YMR231W, strain pep5, hits give low values): 1 | normalized growth (S. cerevisiae deletion strains, locus YMR263W, strain SAP30, hits give low values): 1.01 | normalized growth (S. cerevisiae deletion strains, locus YMR307W, strain GAS1, hits give low values): 0.992 | normalized growth (S. cerevisiae deletion strains, locus YNL067W, strain RPL9B, hits give low values): 1.01 | normalized growth (S. cerevisiae deletion strains, locus YNL071W, strain lat1, hits give low values): 1 | normalized growth (S. cerevisiae deletion strains, locus YNL128W, strain TEP1, hits give low values): 1 | normalized growth (S. cerevisiae deletion strains, locus YNL153C, strain GIM3, hits give low values): 0.999 | normalized growth (S. cerevisiae deletion strains, locus YNL183C, strain NPR1, hits give low values): 0.923 | normalized growth (S. cerevisiae deletion strains, locus YNL209W, strain ssb2, hits give low values): 0.982 | normalized growth (S. cerevisiae deletion strains, locus YNL233W, strain BNI4, hits give low values): 0.999 | normalized growth (S. cerevisiae deletion strains, locus YNL248C, strain rpa49, hits give low values): 0.988 | normalized growth (S. cerevisiae deletion strains, locus YNL250W, strain rad50, hits give low values): 0.434 (active) | normalized growth (S. cerevisiae deletion strains, locus YNL271C, strain bni1, hits give low values): 0.163 (active) | normalized growth (S. cerevisiae deletion strains, locus YNL298W, strain CLA4, hits give low values): 0.372 (active) | normalized growth (S. cerevisiae deletion strains, locus YNL307C, strain MCK1, hits give low values): 0.0689 (active) | normalized growth (S. cerevisiae deletion strains, locus YNL322C, strain KRE1 (second series), hits give low values): 0.979 | normalized growth (S. cerevisiae deletion strains, locus YNL322C, strain KRE1, hits give low values): 1.01 | normalized growth (S. cerevisiae deletion strains, locus YNR049C, strain mso1, hits give low values): 0.992 | normalized growth (S. cerevisiae deletion strains, locus YNR052C, strain pop2, hits give low values): 1.01 | normalized growth (S. cerevisiae deletion strains, locus YOL006C, strain TOP1, hits give low values): 1.03 | normalized growth (S. cerevisiae deletion strains, locus YOL012C, strain htz1): 0.212 | normalized growth (S. cerevisiae deletion strains, locus YOL147C, strain pex11, hits give low values): 0.677 (active) | normalized growth (S. cerevisiae deletion strains, locus YOR001W, strain rrp6, hits give low values): 0.98 | normalized growth (S. cerevisiae deletion strains, locus YOR061W, strain CKA2, hits give low values): 1.01 | normalized growth (S. cerevisiae deletion strains, locus YOR069W, strain VPS5, hits give low values): 1.01 | normalized growth (S. cerevisiae deletion strains, locus YOR070C, strain gyp1, hits give low values): 1 | normalized growth (S. cerevisiae deletion strains, locus YOR080W, strain dia2, hits give low values): 0.989 | normalized growth (S. cerevisiae deletion strains, locus YOR083W, strain WHI5, hits give low values): 0.988 | normalized growth (S. cerevisiae deletion strains, locus YOR106W, strain vam3, hits give low values): 0.979 | normalized growth (S. cerevisiae deletion strains, locus YOR136W, strain idh2, hits give low values): 0.0798 (active) | normalized growth (S. cerevisiae deletion strains, locus YOR144C, strain elg1, hits give low values): 1 | normalized growth (S. cerevisiae deletion strains, locus YOR184W, strain ser1, hits give low values): 0.0729 (active) | normalized growth (S. cerevisiae deletion strains, locus YOR231W, strain MKK1, hits give low values): 0.994 | normalized growth (S. cerevisiae deletion strains, locus YOR265W, strain rbl2, hits give low values): 0.986 | normalized growth (S. cerevisiae deletion strains, locus YOR270C, strain vph1, hits give low values): 0.969 | normalized growth (S. cerevisiae deletion strains, locus YOR290C, strain snf2, hits give low values): 0.997 | normalized growth (S. cerevisiae deletion strains, locus YOR316C, strain cot1, hits give low values): 0.0718 (active) | normalized growth (S. cerevisiae deletion strains, locus YPL051W, strain arl3, hits give low values): 1 | normalized growth (S. cerevisiae deletion strains, locus YPL055C, strain LGE1, hits give low values): 1.01 | normalized growth (S. cerevisiae deletion strains, locus YPL078C, strain atp4, hits give low values): 0.981 | normalized growth (S. cerevisiae deletion strains, locus YPL106C, strain sse1, hits give low values): 0.977 | normalized growth (S. cerevisiae deletion strains, locus YPL240C, strain hsp82, hits give low values): 0.991 | normalized growth (S. cerevisiae deletion strains, locus YPL241C, strain CIN2, hits give low values): 1.02 | normalized growth (S. cerevisiae deletion strains, locus YPL256C, strain CLN2, hits give low values): 0.977 | normalized growth (S. cerevisiae deletion strains, locus YPR119W, strain clb2, hits give low values): 0.101 (active) | normalized growth (S. cerevisiae deletion strains, locus YPR141C, strain kar3, hits give low values): 0.983 | normalized growth (S. cerevisiae deletion strains, locus YPR163C, strain tif3, hits give low values): 0.0717 (active) | normalized growth (S. cerevisiae deletion strains, locus YPR167C, strain met16, hits give low values): 0.0756 (active) | normalized growth (S. cerevisiae deletion strains, strain wtn01, hits give low values): 0.06 (active) | normalized growth (S. cerevisiae strains, strain wild type, hits give low values): 1.01
